# Results published in publication PMC7862700, “An all-to-all approach to the identification of sequence-specific readers for epigenetic DNA modifications on cytosine”.
# Experiments:
# Experiment in all cases: DAPPL (digital affinity profiling via proximity ligation, sequencing); 10 mM Tris-HCl pH 7.5, 50 mM NaCl, 1 mM DTT, 4% glycerol, room temperature, 30 min; GST-TFs on glutathione beads, 16-mer random dsDNA library, 0.1% formaldehyde crosslink after washing; high values mean tight binding
# [1] = biological target: T1, FLI1 (Homo sapiens, UniProt Q01543 1-452); settings: protein: recombinant; tags: N-terminal GST; dsDNA, one strand shown
# T1 sequence: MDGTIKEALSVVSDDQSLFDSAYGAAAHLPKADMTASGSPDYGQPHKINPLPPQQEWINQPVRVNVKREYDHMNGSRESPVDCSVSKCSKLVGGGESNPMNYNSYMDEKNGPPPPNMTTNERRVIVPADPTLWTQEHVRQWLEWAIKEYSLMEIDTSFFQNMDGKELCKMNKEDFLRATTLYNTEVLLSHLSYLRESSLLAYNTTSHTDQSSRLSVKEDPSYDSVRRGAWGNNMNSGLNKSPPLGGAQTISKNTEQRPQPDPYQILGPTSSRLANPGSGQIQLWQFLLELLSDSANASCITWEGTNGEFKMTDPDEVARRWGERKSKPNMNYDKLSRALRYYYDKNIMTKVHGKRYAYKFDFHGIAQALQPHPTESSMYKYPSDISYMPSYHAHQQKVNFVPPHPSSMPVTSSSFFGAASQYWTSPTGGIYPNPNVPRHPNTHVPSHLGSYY
# Method in brief: (§1)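 GST fusions of human transcription factors were expressed in yeast and captured with glutathione beads. Once given DNA barcodes and pooled alongside a tag-only sample, they were incubated for 30 min at room temperature with 200 nmole of a random double-stranded 16-mer DNA library in Tris/NaCl/DTT/glycerol buffer, then washed, crosslinked (0.1% formaldehyde), proximity-ligated, PCR-amplified and sequenced on an Illumina NextSeq500. The binding signal of each hexamer is its read frequency for a factor divided by its frequency for the tag-only sample.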
# [2] = biological target: T2, ELK1 (Homo sapiens, UniProt P19419 1-428); settings: protein: recombinant; tags: N-terminal GST; dsDNA, one strand shown
# T2 sequence: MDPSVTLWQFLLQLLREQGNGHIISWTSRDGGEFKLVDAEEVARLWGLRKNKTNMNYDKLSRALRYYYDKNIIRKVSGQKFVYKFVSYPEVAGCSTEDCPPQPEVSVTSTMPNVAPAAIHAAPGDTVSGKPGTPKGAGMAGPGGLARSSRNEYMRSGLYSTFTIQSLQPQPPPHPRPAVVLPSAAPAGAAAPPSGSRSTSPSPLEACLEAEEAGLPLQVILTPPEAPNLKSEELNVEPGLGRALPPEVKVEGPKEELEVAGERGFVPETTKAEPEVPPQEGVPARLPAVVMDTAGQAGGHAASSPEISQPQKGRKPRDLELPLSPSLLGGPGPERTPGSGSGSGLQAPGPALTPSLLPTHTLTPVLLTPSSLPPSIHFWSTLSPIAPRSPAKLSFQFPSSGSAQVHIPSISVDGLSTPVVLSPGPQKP
# Method in brief: as §1
# [3] = biological target: T3, GABPA (Homo sapiens, UniProt Q06546 1-454); settings: protein: recombinant; tags: N-terminal GST; dsDNA, one strand shown
# T3 sequence: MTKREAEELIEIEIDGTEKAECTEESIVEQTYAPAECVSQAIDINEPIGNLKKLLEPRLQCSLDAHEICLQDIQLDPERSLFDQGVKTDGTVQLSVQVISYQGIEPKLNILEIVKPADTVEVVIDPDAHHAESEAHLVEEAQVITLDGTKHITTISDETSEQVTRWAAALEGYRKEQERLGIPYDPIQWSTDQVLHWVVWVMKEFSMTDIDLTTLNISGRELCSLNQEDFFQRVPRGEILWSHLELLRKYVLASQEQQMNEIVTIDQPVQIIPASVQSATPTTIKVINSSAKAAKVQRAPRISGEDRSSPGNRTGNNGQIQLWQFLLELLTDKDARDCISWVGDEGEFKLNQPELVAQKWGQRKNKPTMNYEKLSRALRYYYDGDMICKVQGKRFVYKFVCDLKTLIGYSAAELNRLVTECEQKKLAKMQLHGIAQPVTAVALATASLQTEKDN
# Method in brief: as §1
# [4] = biological target: T4, ERG (Homo sapiens, UniProt P11308 1-479); settings: protein: recombinant; tags: N-terminal GST; dsDNA, one strand shown
# T4 sequence: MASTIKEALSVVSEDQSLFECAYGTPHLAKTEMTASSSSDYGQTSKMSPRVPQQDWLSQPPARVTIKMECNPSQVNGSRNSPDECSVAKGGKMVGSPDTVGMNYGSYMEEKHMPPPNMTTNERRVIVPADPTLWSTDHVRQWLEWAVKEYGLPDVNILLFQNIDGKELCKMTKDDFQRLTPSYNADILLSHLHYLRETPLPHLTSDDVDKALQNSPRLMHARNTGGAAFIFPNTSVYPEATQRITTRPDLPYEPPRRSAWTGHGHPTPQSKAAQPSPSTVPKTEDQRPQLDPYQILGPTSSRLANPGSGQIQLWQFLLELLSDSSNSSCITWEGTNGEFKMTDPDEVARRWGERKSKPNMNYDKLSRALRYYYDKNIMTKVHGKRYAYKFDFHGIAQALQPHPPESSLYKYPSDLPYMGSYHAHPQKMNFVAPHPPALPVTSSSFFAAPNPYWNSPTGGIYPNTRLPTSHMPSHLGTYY
# Method in brief: as §1
# [5] = biological target: ELF1 (Homo sapiens, UniProt P32519 1-619); settings: protein: recombinant; tags: N-terminal GST; dsDNA, one strand shown
# Sequence of ELF1 (P32519 whole entry): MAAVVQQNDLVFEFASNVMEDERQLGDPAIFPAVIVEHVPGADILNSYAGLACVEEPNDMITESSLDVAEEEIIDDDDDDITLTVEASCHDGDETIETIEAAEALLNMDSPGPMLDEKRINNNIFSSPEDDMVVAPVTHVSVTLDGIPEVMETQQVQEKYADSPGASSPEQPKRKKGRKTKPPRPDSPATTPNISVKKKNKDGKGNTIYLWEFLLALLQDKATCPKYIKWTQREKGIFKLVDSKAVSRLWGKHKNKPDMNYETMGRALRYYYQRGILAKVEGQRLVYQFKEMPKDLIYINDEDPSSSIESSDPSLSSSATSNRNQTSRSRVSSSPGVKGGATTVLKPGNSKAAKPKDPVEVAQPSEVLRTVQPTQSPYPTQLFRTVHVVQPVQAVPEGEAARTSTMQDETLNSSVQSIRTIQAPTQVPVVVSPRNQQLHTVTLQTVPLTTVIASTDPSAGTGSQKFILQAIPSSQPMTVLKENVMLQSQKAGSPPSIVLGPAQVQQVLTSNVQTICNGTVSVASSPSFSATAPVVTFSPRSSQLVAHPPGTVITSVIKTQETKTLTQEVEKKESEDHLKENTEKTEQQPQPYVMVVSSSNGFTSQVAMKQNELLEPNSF
# Method in brief: as §1
# [6] = biological target: T5, EHF (Homo sapiens, UniProt Q9NZC4 1-300); settings: protein: recombinant; tags: N-terminal GST; dsDNA, one strand shown
# T5 sequence: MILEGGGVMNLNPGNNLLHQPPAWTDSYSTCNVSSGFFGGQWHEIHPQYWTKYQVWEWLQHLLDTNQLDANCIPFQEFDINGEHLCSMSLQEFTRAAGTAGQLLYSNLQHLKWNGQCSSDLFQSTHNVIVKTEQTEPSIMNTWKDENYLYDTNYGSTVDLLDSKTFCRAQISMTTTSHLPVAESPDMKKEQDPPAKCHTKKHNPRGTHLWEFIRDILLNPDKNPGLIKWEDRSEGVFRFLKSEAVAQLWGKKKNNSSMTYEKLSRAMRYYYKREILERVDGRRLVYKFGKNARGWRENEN
# Method in brief: as §1
# [7] = biological target: SPI1 (Homo sapiens, UniProt P17947 1-270); settings: protein: recombinant; tags: N-terminal GST; dsDNA, one strand shown
# Method in brief: as §1
# [8] = biological target: SPIB (Homo sapiens, UniProt Q01892 1-262); settings: protein: recombinant; tags: N-terminal GST; dsDNA, one strand shown
# Sequence of SPIB (Q01892 whole entry): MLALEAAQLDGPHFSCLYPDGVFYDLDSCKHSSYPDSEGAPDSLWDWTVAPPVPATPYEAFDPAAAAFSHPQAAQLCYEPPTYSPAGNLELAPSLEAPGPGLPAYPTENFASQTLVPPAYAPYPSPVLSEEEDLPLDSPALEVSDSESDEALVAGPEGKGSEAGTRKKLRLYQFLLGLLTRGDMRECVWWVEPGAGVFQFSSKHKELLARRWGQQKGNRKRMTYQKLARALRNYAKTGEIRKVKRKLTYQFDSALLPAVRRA
# Method in brief: as §1
# [9] = biological target: T6, ELK3 (Homo sapiens, UniProt P41970 1-407); settings: protein: recombinant; tags: N-terminal GST; dsDNA, one strand shown
# T6 sequence: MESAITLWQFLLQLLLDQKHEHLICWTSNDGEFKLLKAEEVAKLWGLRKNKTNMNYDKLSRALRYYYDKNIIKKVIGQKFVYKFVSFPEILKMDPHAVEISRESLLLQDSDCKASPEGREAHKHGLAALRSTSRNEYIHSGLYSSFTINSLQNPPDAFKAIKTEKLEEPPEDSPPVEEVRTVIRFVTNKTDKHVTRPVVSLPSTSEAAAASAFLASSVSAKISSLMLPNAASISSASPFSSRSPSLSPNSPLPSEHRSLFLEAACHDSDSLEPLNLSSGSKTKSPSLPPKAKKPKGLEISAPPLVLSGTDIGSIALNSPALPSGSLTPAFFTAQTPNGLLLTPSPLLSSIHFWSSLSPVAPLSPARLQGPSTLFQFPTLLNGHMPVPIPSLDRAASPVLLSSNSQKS
# Method in brief: as §1
# [10] = biological target: T7, FEV (Homo sapiens, UniProt Q99581 1-238); settings: protein: recombinant; tags: N-terminal GST; dsDNA, one strand shown
# T7 sequence: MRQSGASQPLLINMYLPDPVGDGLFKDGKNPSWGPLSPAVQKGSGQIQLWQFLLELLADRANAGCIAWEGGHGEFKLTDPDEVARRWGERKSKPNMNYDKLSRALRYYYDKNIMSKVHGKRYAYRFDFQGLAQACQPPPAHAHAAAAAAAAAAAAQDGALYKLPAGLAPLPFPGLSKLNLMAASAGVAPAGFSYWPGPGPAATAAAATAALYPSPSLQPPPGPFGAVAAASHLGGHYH
# Method in brief: as §1
# [11] = biological target: ETV5 (Homo sapiens, UniProt P41161 1-510); settings: protein: recombinant; tags: N-terminal GST; dsDNA, one strand shown
# Sequence of ETV5 (P41161 whole entry): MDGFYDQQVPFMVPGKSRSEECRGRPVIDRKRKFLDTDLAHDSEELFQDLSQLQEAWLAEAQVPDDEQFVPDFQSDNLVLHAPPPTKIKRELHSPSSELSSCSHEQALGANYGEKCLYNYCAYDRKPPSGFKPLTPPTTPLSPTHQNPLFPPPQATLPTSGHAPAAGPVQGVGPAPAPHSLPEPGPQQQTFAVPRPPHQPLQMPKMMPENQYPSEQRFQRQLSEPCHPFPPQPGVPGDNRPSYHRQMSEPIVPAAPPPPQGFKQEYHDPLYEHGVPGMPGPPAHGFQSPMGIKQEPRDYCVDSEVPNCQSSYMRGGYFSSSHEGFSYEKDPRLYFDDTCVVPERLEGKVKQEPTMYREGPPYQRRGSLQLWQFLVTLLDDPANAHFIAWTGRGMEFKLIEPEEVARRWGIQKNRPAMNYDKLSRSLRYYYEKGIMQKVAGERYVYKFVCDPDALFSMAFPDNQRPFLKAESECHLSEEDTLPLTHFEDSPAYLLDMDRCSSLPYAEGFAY
# Method in brief: as §1
# [12] = biological target: HSF1 (Homo sapiens, UniProt Q00613 1-529); settings: protein: recombinant; tags: N-terminal GST; chain copies: 3; dsDNA, one strand shown
# Sequence of HSF1 (Q00613 whole entry): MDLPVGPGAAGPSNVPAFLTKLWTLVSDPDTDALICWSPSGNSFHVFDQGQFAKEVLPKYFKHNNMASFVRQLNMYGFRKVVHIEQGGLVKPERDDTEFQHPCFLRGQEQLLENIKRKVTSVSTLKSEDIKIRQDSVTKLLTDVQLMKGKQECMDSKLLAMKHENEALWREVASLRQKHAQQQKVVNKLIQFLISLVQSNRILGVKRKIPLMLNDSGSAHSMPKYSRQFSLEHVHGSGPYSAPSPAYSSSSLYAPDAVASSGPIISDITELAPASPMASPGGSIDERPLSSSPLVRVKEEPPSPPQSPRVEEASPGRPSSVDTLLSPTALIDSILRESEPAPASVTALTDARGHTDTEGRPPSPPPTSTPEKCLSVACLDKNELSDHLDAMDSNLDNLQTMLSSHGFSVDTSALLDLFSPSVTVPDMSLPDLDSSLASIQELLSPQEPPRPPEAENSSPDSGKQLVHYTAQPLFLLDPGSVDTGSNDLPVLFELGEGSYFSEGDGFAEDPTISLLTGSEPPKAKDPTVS
# Method in brief: as §1
# [13] = biological target: T8, SPIC (Homo sapiens, UniProt Q8N5J4 1-248); settings: protein: recombinant; tags: N-terminal GST; dsDNA, one strand shown
# T8 sequence: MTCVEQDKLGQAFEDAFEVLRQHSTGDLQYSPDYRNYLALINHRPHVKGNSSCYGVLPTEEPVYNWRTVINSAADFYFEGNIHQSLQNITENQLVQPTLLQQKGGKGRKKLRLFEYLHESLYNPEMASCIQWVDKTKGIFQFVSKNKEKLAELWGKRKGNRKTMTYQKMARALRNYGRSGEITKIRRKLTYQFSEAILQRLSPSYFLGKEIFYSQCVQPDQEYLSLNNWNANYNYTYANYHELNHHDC
# Method in brief: as §1
# [14] = biological target: ELF4 (Homo sapiens, UniProt Q99607 1-663); settings: protein: recombinant; tags: N-terminal GST; dsDNA, one strand shown
# Sequence of ELF4 (Q99607 whole entry): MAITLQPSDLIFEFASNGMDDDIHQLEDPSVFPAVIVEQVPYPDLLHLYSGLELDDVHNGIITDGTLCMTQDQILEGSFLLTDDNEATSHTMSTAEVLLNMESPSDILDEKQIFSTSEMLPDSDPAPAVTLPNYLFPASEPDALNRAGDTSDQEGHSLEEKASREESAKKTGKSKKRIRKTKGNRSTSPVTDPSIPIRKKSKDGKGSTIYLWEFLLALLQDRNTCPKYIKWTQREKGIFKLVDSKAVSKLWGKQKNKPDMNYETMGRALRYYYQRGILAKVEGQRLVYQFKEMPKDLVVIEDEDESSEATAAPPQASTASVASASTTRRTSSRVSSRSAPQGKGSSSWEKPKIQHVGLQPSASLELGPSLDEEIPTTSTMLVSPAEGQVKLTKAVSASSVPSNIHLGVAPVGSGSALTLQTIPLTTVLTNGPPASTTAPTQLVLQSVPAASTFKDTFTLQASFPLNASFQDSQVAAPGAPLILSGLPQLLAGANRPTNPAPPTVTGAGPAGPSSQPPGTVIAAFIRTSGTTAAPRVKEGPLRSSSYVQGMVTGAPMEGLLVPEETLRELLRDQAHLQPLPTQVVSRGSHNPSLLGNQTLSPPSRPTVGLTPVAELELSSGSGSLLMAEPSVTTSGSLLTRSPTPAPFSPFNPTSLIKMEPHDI
# Method in brief: as §1
# [15] = biological target: T9, ELK4 (Homo sapiens, UniProt P28324-2 1-405); settings: protein: recombinant; tags: N-terminal GST; dsDNA, one strand shown
# T9 sequence: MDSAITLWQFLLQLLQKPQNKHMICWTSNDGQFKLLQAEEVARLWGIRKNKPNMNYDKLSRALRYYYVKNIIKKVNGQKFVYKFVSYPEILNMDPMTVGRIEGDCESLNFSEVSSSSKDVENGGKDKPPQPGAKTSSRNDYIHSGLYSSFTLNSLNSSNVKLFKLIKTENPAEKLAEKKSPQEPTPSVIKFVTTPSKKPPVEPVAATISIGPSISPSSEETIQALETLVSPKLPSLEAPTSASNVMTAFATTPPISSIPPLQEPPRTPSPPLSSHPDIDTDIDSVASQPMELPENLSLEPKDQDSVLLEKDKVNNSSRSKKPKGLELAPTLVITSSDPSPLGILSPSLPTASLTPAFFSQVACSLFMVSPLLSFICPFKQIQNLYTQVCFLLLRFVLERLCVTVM
# Method in brief: as §1
# [16] = biological target: T10, ETV2 (Homo sapiens, UniProt O00321 1-342); settings: protein: recombinant; tags: N-terminal GST; dsDNA, one strand shown
# T10 sequence: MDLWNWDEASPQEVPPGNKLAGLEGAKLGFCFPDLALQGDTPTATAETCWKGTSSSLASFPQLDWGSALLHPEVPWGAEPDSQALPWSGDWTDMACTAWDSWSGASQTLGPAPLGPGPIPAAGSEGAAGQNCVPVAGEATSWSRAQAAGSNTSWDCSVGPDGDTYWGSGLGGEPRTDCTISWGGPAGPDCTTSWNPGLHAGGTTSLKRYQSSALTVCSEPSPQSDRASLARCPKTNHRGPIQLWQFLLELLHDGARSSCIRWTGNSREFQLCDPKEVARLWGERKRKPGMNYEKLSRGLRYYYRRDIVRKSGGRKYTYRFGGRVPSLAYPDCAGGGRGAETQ
# Method in brief: as §1
# [17] = biological target: T11, ELF3 (Homo sapiens, UniProt P78545 1-371); settings: protein: recombinant; tags: N-terminal GST; dsDNA, one strand shown
# T11 sequence: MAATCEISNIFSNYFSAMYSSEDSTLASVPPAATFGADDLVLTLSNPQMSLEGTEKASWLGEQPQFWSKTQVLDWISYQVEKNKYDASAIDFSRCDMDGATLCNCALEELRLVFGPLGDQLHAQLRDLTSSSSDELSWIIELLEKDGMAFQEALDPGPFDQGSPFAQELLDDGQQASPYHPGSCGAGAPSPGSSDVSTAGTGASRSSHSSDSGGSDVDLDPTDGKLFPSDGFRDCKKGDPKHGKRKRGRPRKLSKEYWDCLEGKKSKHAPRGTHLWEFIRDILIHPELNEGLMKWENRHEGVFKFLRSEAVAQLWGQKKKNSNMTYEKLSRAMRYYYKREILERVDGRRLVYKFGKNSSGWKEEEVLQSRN
# Method in brief: as §1
# [18] = biological target: CRX (Homo sapiens, UniProt O43186 1-299); settings: protein: recombinant; tags: N-terminal GST; dsDNA, one strand shown
# Sequence of CRX (O43186 whole entry): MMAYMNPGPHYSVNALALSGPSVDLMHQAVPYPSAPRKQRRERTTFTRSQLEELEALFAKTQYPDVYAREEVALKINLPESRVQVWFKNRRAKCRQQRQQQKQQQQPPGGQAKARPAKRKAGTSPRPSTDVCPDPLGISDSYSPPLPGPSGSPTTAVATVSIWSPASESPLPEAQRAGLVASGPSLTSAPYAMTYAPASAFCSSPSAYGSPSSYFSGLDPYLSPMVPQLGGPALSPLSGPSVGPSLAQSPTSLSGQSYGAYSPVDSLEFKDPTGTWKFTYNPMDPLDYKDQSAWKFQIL
# Method in brief: as §1
# [19] = biological target: ETV1 (Homo sapiens, UniProt P50549 1-477); settings: protein: recombinant; tags: N-terminal GST; dsDNA, one strand shown
# Sequence of ETV1 (P50549 whole entry): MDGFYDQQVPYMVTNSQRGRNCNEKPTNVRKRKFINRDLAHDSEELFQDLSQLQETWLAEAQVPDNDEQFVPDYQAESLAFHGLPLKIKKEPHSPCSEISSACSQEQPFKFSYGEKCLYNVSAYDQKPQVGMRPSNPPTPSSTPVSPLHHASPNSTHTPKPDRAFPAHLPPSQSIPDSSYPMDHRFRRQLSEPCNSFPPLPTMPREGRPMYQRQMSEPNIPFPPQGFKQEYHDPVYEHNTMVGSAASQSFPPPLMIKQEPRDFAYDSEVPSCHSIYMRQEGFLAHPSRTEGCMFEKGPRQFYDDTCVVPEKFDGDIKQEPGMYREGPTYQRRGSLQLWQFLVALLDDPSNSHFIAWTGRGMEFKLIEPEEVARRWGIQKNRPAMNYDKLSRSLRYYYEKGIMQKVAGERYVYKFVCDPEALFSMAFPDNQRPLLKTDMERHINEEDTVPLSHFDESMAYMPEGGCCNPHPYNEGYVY
# Method in brief: as §1
sequence,measurement,setting,value
CTCTCT,binding signal,[1],"1.77 fold enrichment (6-mer frequency, TF over GST control)"
same,binding signal,[2],"1.78 fold enrichment (6-mer frequency, TF over GST control)"
same,binding signal,[3],"1.56 fold enrichment (6-mer frequency, TF over GST control)"
same,binding signal,[4],"1.62 fold enrichment (6-mer frequency, TF over GST control)"
same,binding signal,[5],"1.76 fold enrichment (6-mer frequency, TF over GST control)"
same,binding signal,[6],"1.66 fold enrichment (6-mer frequency, TF over GST control)"
same,binding signal,[7],"1.53 fold enrichment (6-mer frequency, TF over GST control)"
same,binding signal,[8],"1.56 fold enrichment (6-mer frequency, TF over GST control)"
same,binding signal,[9],"1.49 fold enrichment (6-mer frequency, TF over GST control)"
same,binding signal,[10],"1.67 fold enrichment (6-mer frequency, TF over GST control)"
same,binding signal,[11],"1.57 fold enrichment (6-mer frequency, TF over GST control)"
same,binding signal,[12],"1.69 fold enrichment (6-mer frequency, TF over GST control)"
same,binding signal,[13],"1.77 fold enrichment (6-mer frequency, TF over GST control)"
same,binding signal,[14],"1.74 fold enrichment (6-mer frequency, TF over GST control)"
same,binding signal,[15],"1.74 fold enrichment (6-mer frequency, TF over GST control)"
same,binding signal,[16],"1.63 fold enrichment (6-mer frequency, TF over GST control)"
same,binding signal,[17],"1.58 fold enrichment (6-mer frequency, TF over GST control)"
same,binding signal,[18],"1.5 fold enrichment (6-mer frequency, TF over GST control)"
same,binding signal,[19],"1.49 fold enrichment (6-mer frequency, TF over GST control)"
